Source: PubChem BioAssay
TR SRC2 fluor cs – Texas Red fluorescence interference in TRb-SRC2 counter-screen; Potency, µM (doses to about 106 µM); 280,000 compounds, 0.29% hits; TRb/SRC2 Texas Red total fluorescence interference; active = well fitted curve in either direction with a large enough effect; inconclusive = small, poorly fitted or top-dose-only effect
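Flags fluorescent or light-absorbing compounds by total fluorescence, S + 2P, at 555 nm excitation and 632 nm emission. Mixture: 20 nM Texas Red SRC2 peptide, 0.6 uM human TRb LBD, 1 uM T3, 5% DMSO; compound exposure 5 h at ambient temperature.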
Tau fibril ThT – inhibitors of human tau fibril formation, thioflavin T binding; Potency, µM (titrated, usually from 57.4 µM), most hits filed as inhibitors; P10636; 270,000 compounds, 2.1% hits; recombinant tau K18 P301L, heparin-induced fibrillization, ThT fluorescence; AID 1460; note: nearly all actives have a fitted effect of over 55% in size
Target sequence (P10636 561-689 P618L limits assumed): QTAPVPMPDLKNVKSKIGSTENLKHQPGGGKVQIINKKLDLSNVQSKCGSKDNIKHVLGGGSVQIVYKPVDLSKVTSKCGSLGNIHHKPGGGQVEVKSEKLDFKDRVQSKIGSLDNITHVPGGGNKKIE
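Recombinant human tau K18 fragment […] carrying P301L, 15 uM unlabeled plus 0.24 uM Alexa 594-labeled, was fibrillized with 20 uM heparin in 100 mM sodium acetate pH 7 for 6 hr at 37 C; 30 uM ThT fluorescence read after 1 hr.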
TRb SRC2 PPI – inhibitors of human thyroid hormone receptor beta-SRC2 interaction; AID 1469; P10828; TRbeta-SRC2 peptide binding, fluorescence polarization; receptor liganded with 1 µM T3; Potency, µM (highest dose often 106 µM), actives largely listed as inhibitors; 280,000 compounds, 0.065% hits; note: nearly all actives have a fitted effect of over 50% in size
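Assay buffer: 20 mM Tris-HCl, 100 mM NaCl, 10% glycerol, 1 mM EDTA, 0.01% NP-40, 1 mM DTT, 1 uM T3, 5% DMSO; TRb LBD 0.6 uM, Texas Red SRC2 20 nM; FP after 5 hr.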
Tau fluor counter – counter-screen for tau fibril formation inhibitors. tau K18 P301L (four-repeat tau fragment) Alexa594 fluorescence, heparin fibrillization. AID 1463. Potency, µM (doses to about 57.7 µM). 280,000 compounds, 0.93% hits; note: nearly all actives have a fitted effect of over 55% in size
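Human K18 P301L tau (15 uM unlabeled plus 0.24 uM Alexa 594-labeled, final) in 100 mM sodium acetate pH 7 was mixed with compound and 20 uM heparin and incubated 6 hr at 37 C.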
Tau fibril FP – blocks human tau fibril formation measured by polarization; P10636; K18 P301L tau heparin fibrillization, Alexa594 FP, 6 h; Potency, µM (doses to about 57.7 µM), most hits filed as inhibitors; 280,000 compounds, 0.39% hits; note: nearly all actives have a fitted effect of over 55% in size
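Human K18 P301L fragment (15 uM unlabeled plus 0.24 uM Alexa 594-labeled) in 100 mM sodium acetate pH 7 with compound, aggregation induced by 20 uM heparin for 6 hr at 37 C. ThT (30 uM) added for 1 hr, then Alexa 594 FP read.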
RGS12 GoLoco inh – inhibitors of human Gai1-RGS12 GoLoco interaction (red fluorophore); Potency, µM (doses to about 61.6 µM), actives largely listed as inhibitors; 230,000 compounds, 0.44% hits; Gai1:RGS12 GoLoco peptide FP, rhodamine, 10 min; P63096; active = well fitted inhibition curve with a large enough effect, not every such curve was filed as active; inactive = no such curve, though single readings can be large or run the other way; note: nearly all actives have a fitted effect of over 30% in size
Target sequence (P63096 whole entry, looked up): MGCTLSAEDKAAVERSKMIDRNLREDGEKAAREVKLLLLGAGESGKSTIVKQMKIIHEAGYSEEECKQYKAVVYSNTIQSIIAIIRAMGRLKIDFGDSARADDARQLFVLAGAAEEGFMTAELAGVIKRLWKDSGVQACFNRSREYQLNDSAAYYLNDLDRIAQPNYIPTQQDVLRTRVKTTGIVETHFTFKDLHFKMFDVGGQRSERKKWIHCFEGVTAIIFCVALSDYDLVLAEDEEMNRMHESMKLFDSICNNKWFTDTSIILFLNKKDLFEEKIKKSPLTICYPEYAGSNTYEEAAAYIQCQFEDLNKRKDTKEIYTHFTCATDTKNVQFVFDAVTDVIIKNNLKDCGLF
Each line names hits and unclear results; the compound was inactive in the other large screens; [ ] = dose if it differs, or a comment. Rows were chosen to be rich in hits. Some 3.2% of all compounds tested hit in one or more screens of this group. Unless noted, calls come from the whole dose curve; as a rule, active = well fitted curve in the direction sought with a large enough effect; inconclusive = small, poorly fitted or top-dose-only effect, or another doubt; inactive = no such curve, though single readings can be large; an effect the other way counts as inactive or inconclusive.

CO/N=C/C=C1/N(C)c2ccccc2C1(C)C	Tau fibril FP inconclusive
CCn1ncc(NC(=O)Nc2cccc(C(F)(F)F)c2)c1C(N)=O	none
Cc1ccc(C(=O)[C@@H]2[C@H]3C4COC(O4)C(=O)[C@@H]3[C@H]3C=Cc4ccccc4N32)cc1 (stereo partly specified)	Tau fibril ThT 22µM, Tau fluor counter inconclusive, Tau fibril FP inconclusive
CC1=CC(=C(C#N)c2nc3ccccc3s2)C=C(C)N1CC1CCCO1 (stereo unspecified)	Tau fibril ThT inconclusive, Tau fluor counter 7.9µM[quencher], Tau fibril FP inconclusive
Cc1cc(C)cc(NS(=O)(=O)c2ccc3[nH]cc(C(=O)NCCc4ccccc4)c(=O)c3c2)c1	Tau fluor counter inconclusive, Tau fibril FP inconclusive (no result: RGS12 GoLoco inh)
C=C(C)C(=O)OCCCCCCCCCCCCCCCC	none (no result: Tau fibril ThT, Tau fluor counter, Tau fibril FP, RGS12 GoLoco inh)
COc1ccc(C2C=C3CNS(=O)(=O)C3CC2OC(=O)c2cccs2)cc1 (stereo unspecified)	none (no result: Tau fibril ThT, Tau fluor counter, Tau fibril FP, RGS12 GoLoco inh)
CC1=C/C(=C\c2ccc3c(c2)OCO3)C(=O)S1	Tau fibril ThT 6.3µM
C(=N\NC1=Nc2cccc3cccc1c23)/c1ccccc1	Tau fibril ThT 2µM
CCSC1=NSC2=NC(=O)/C(=C\c3coc4ccccc4c3=O)C(=N)N12	Tau fibril ThT 25.1µM, Tau fluor counter inconclusive
COc1ccc(-c2ccc(C3C4C=CCC(C)C4C(=O)N3Cc3ccccc3)c(F)c2)cc1C (stereo unspecified)	none (no result: Tau fibril ThT, Tau fluor counter, Tau fibril FP, RGS12 GoLoco inh)
O=C(COc1ccc(F)cc1)NCC(c1ccc(Cl)cc1)N1CCCCC1 (stereo unspecified)	TR SRC2 fluor cs 40µM[quencher] (no result: RGS12 GoLoco inh)
Cn1c[n+](C)cc1/C=N/O	RGS12 GoLoco inh 3.98µM
Cc1ccc(C2C3CSCC=C3C(C#N)=C(N)C2(C#N)C#N)cc1 (stereo unspecified)	Tau fibril ThT 20µM, Tau fibril FP inconclusive
CCOC(=O)c1csc(NC(=O)CSc2nnnn2-c2ccc(OC)cc2)n1	Tau fibril FP inconclusive
Cc1cccc(OCC(=O)Nc2ccc3nc(Nc4cccc(C(F)(F)F)c4)cc(C)c3c2)c1	TR SRC2 fluor cs inconclusive, Tau fluor counter inconclusive (no result: RGS12 GoLoco inh)
N#CCCn1nc(-c2ccc(Br)cc2)cc1Nc1ccccc1NC(=O)C(F)(F)F	Tau fibril ThT inconclusive, Tau fluor counter 20µM[quencher]
COc1ccc(CNc2ncncc2-c2ccc(N(C)C)cc2)c(OC)c1	none (no result: TR SRC2 fluor cs, Tau fibril ThT, TRb SRC2 PPI, Tau fluor counter, Tau fibril FP)
CC[C@H](NC(=O)[C@H](CCC(=O)O)NC(=O)[C@H](CCC(=O)O)NC(=O)[C@H](CC(=O)O[S+](=O)([O-])c1cccc2c(NCCN)cccc12)NC(=O)[C@H](CCC(=O)O)NC(=O)[C@H](CC(=O)O)NC(C)=O)C(=O)ON[C@@H](C)C(=O)N[C@@H](CO)C(=O)N[C@@H](CCCCNC(=O)c1ccc(N=Nc2ccc(N(C)C)cc2)cc1)C(N)=O	none (no result: Tau fibril ThT, Tau fluor counter, Tau fibril FP, RGS12 GoLoco inh)
NC(=S)NCCCC(N)C(=O)O (stereo unspecified)	Tau fibril ThT inconclusive, Tau fibril FP inconclusive
CC(=O)Nc1ccc(NC2=C(Cl)C(=O)c3ccccc3C2=O)cc1	Tau fibril ThT 2µM, Tau fluor counter 2.2µM[quencher], Tau fibril FP 10µM
CCCN1C/C(=C/c2ccc3c(c2)OCO3)C(=O)/C(=C/c2ccc3c(c2)OCO3)C1	Tau fibril ThT 22µM, Tau fibril FP inconclusive
COC(=O)c1ccc2c(c1)SC1=C(CCCC1=O)N2	Tau fibril ThT 13µM
CC1=CC2C(C)(C)CC(=O)C[C@]2(C)CC1COc1ccc2c(c1)CC(=O)C=C2 (stereo partly specified)	none
C=C(C)C(O)/C=C/c1ccc(Br)cc1 (stereo unspecified)	Tau fibril ThT inconclusive
COc1ccccc1NC1=C(NC(C)=O)C(=O)c2ccccc2C1=O	Tau fibril ThT 20µM, Tau fibril FP inconclusive
CN(C)c1ccc(NC2=C(Cl)C(=O)c3ccccc3C2=O)cc1	Tau fibril ThT 7.9µM, Tau fluor counter 3.5µM[quencher], Tau fibril FP 14µM
Nc1nc(N)c(N=Nc2ccc(S(N)(=O)=O)cc2)c(=O)[nH]1	Tau fibril ThT 20µM
C(=N\NC1=Nc2cccc3cccc1c23)/c1cccnc1	Tau fibril ThT 2.8µM
CC(=O)[C@@H]1[C@H]2[C@H](C(=O)[C@H]3OC[C@@H]2O3)[C@H]2C=Cc3ccccc3N21	TR SRC2 fluor cs 35µM[fluorescent], Tau fibril ThT 16µM, Tau fluor counter inconclusive, Tau fibril FP inconclusive
COC(=O)C1(C(=O)OC)Cc2conc2[C@H]1c1ccccc1	Tau fibril ThT inconclusive, Tau fluor counter inconclusive, Tau fibril FP inconclusive
